Source: PubChem BioAssay
mIDH1 inhibitor = inhibitors of human mutant IDH1 R132H | Potency, µM (highest dose often 76.6 µM), for the others: at the highest dose activity change, negative = inhibition, actives largely listed as inhibitors | actives 0.093% (n = 390,000) | IDH1-R132H enzyme, NADPH consumption, diaphorase/resazurin fluorescence | O75874; further: potency means the concentration at half of the fitted maximal effect; on the % scale 0 is the no-effect control and ±100 the full control effect; nearly all actives have a fitted effect of over 65% in size
Target sequence (O75874 whole entry R132H, stated change not applied): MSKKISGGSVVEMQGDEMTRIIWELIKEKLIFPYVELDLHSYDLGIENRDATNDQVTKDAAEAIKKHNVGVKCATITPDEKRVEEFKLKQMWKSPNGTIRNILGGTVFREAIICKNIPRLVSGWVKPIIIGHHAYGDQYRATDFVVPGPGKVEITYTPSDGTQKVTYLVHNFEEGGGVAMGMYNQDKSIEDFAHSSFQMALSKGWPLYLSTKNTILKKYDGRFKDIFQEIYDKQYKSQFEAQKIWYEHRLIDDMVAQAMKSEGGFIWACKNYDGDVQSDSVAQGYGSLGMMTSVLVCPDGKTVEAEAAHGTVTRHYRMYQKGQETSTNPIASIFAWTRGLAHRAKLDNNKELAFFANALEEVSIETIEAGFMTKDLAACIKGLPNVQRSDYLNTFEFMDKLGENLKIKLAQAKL
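IDH1-R132H (0.5 ug/mL dispensed) in pH 7.5 Tris buffer was preincubated 30 min with compound, then given a substrate mix of 0.016 mM NADPH and 2 mM alpha-KG for 80 min at room temperature; remaining NADPH was read by diaphorase/resazurin fluorescence.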
TGFb inhibitor = blocks TGF-b signaling. Potency, µM (series often up to 46.1 µM), inactives show at the top dose activity, negative = inhibition, actives largely listed as inhibitors. HepG2 CAGA-GFP TGF-b/SMAD3 reporter, GFP fluorescence, 18 h; TGF-beta stimulated, 500 pg/mL final. actives 1.2% (n = 410,000); further: potency means the concentration at half of the fitted maximal effect; on the % scale 0 is the no-effect control and ±100 the full control effect; nearly all actives have a fitted effect of over 65% in size
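HEPG2 CAGA-GFP, 1000 cells/well; 2 h settle, 37 C; cpd via pin tool; TGF-b 500 pg/mL final; 18 h, 37 C; GFP imaging ex488/em500-530; %Activity normalised to -TGF-b and +DMSO controls; CRC fit, curve class.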
ATXN viability = viability counter-screen for ATXN expression inhibitors; S2 cells (HEK-293 line with an ATXN2-luciferase reporter) viability, CellTiter-Fluor protease fluorescence, 24 h; Potency, µM (series often up to 56.7 µM), usual class: cytotoxic; actives 0.49% (n = 400,000); further: potency means the concentration at half of the fitted maximal effect; nearly all actives have a fitted effect of over 40% in size
ATXN2 expr inh = reduces ATXN2 reporter expression in HEK-293 cells; HEK-293 ATXN2-luciferase reporter, luminescence, 24 h; Potency, µM (top dose mostly 57 µM), for inactives: top-dose activity change, negative = inhibition, usual class: inhibitors; actives 0.72% (n = 360,000); AID 1745845; further: potency means the concentration at half of the fitted maximal effect; on the % scale 0 is the no-effect control and ±100 the full control effect; nearly all actives have a fitted effect of over 55% in size
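ATXN2-luciferase reporter cells (luciferase flanked by upstream and downstream ATXN2 gene portions) were treated 24 h at 37 °C with compounds at up to 57 uM. SteadyGlo luminescence gave expression; GF-AFC fluorescence gave viability.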
HepG2 tox = kills HepG2 cells in TGF-b inhibitor counter-screen; HepG2 CAGA-GFP viability, ATP luminescence, 18 h; Potency, µM (doses to about 46.1 µM), without a hit: at the highest dose activity change, negative = cytotoxicity, hits mostly cytotoxic; actives 0.76% (n = 410,000); AID 588856; further: potency means the concentration at half of the fitted maximal effect
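HepG2 CAGA-GFP cells (1000/well, DMEM with 1% FBS) received compound, then TGF-beta at 500 pg/mL final, and were incubated 18 hours at 37 degrees C. Viability was read by CellTiter-Glo luminescence. Media-only wells were set as complete cell-killing and DMSO as no toxicity.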
LDHA inh = inhibitors of human lactate dehydrogenase A. purified LDHA, NADH/diaphorase-resazurin fluorescence; hits give low values. activity change, % (values are at about 110 or 230 µM). actives 0.15% (n = 480,000). AID 1347041; in the data active means activity change below about -30%; inconclusive means mostly about -25% to -30%;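 further: plate controls were DMSO wells for no effect and wells without enzyme for full effect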
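Resorufin fluorescence (ex540/em590), read at 0 and 20 min after diaphorase/resazurin addition, reports the NADH left after a 5 min room-temperature reaction of 2 nM human LDH5 with 0.06 mM NADH and 0.2 mM pyruvate.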
Numbers without * were called inactive; [ ] = another dose, or the depositor's remark. Rows were chosen to be rich in hits. Some 2.2% of all compounds tested hit in one or more screens of this group. Unless noted, the call rests on the fitted dose curve; in most records, active means well fitted curve in the direction sought with a large enough effect; inconclusive means small, poorly fitted or top-dose-only effect, or another doubt; inactive means no such curve, though single readings can be large; an effect the other way counts as inactive or inconclusive.

Results for C#CCOCCOCCOCCNc1nc(N2CCN(C(=O)CCCCCCCCCCNC(=O)[C@H](CCCCN)n3cc(C[C@@H](C)CC)nn3)CC2)nc(N2CCN(C(=O)CCCCCCCCCCNC(=O)[C@H](CCCN=C(N)N)n3cc(C[C@@H](C)CC)nn3)CC2)n1 ?
mIDH1 inhibitor: -17%[38.3 µM]; TGFb inhibitor: 13µM*; ATXN2 expr inh: -20%; HepG2 tox: 16µM*; LDHA inh: 3

Results for CCCCN(C=O)c1c(CC)nc2ccc(C(=O)Nc3cc(-c4ccccc4)ccc3OC)cn12 ?
TGFb inhibitor: 7.1µM*; ATXN viability: inactive; ATXN2 expr inh: inconclusive; HepG2 tox: -11%; LDHA inh: 0

How did CCOc1ccc(OCc2cccc(C(=O)O)c2)cc1 do in these assays?
mIDH1 inhibitor: -4%; TGFb inhibitor: -5%; ATXN viability: inactive; ATXN2 expr inh: 0.28µM*; HepG2 tox: -67%; LDHA inh: -6

Results for COc1cc(CNCCO)cc(Cl)c1OCc1ccc(Cl)cc1Cl ?
mIDH1 inhibitor: 5%; TGFb inhibitor: 22µM*; ATXN viability: 35µM*; ATXN2 expr inh: 16µM*; HepG2 tox: -190%; LDHA inh: 1

What do the screens show for `O=C1c2cc([N+](=O)[O-])cc3cc([N+](=O)[O-])cc(c23)C(=O)N1c1ccccn1`?
mIDH1 inhibitor: 12%; TGFb inhibitor: 5.6µM*; ATXN viability: inconclusive; ATXN2 expr inh: inconclusive; HepG2 tox: 2%; LDHA inh: 21

Results for NC(Cc1ccc(Cl)cc1)c1csc(NC(=O)NCC2CCCCC2)n1 (centres undefined) ?
TGFb inhibitor: inconclusive; ATXN viability: 35µM*; ATXN2 expr inh: inconclusive; HepG2 tox: 13µM*; LDHA inh: -17

How did NC(=O)c1cccc(Nc2nc(C(N)CCc3ccccc3)cs2)n1 (centres undefined) do in these assays?
TGFb inhibitor: 5%; ATXN viability: inactive; ATXN2 expr inh: -9%; HepG2 tox: -38%; LDHA inh: -12

What do the screens show for `Cc1cccc(C)c1Nc1c(-c2ccccn2)nc2ccccn12`?
mIDH1 inhibitor: 1%; TGFb inhibitor: inconclusive; ATXN viability: 10µM*; HepG2 tox: -17%; LDHA inh: 2

How did CCc1ccc2nc(-c3ccccc3C)cc(C(=O)O)c2c1 do in these assays?
LDHA inh: -3

How did COc1ccc(N(C)S(=O)(=O)c2cccc(C(=O)Nc3nc(C)cs3)c2)cc1 do in these assays?
mIDH1 inhibitor: 3%; TGFb inhibitor: -8%; ATXN viability: inactive; ATXN2 expr inh: -11%; HepG2 tox: -18%; LDHA inh: -2

What do the screens show for `CN(C)c1oc(-c2ccc(F)cc2)nc1S(=O)(=O)c1ccc2c(c1)OCCO2`?
LDHA inh: 5

What do the screens show for `CC1(C)CC(=O)C2=C(C1)NC(Nc1nc3ccccc3o1)=NC2c1cccc(Cl)c1` (centres undefined)?
LDHA inh: -30*

How did Cc1cccc2sc(N(Cc3cccnc3)C(=O)CCc3ccccc3)nc12 do in these assays?
mIDH1 inhibitor: -1%; TGFb inhibitor: 11µM*; HepG2 tox: -33%; LDHA inh: -3

Results for OC(COc1ccc(F)cc1Cl)CN1CCC(Cc2ccccc2)CC1 (centres undefined) ?
mIDH1 inhibitor: 22%; TGFb inhibitor: inconclusive; ATXN viability: inconclusive; HepG2 tox: 16µM*; LDHA inh: 0

What do the screens show for `O=C(O)c1ccc2nc(-c3ccccc3)sc2c1`?
mIDH1 inhibitor: 0%; TGFb inhibitor: -3%; ATXN viability: inactive; ATXN2 expr inh: 8.9µM*; HepG2 tox: -1%; LDHA inh: -16

How did COC(=O)N/N=C\c1ccc(OC/C=C/c2ccccc2)c(OC)c1 do in these assays?
mIDH1 inhibitor: 6%; TGFb inhibitor: -3%; ATXN viability: inactive; ATXN2 expr inh: 3%; HepG2 tox: 0%; LDHA inh: -2

What do the screens show for `CC1=CC(C)(C)Nc2ccc(Cc3ccc4c(c3)C(C)=CC(C)(C)N4)cc21`?
mIDH1 inhibitor: 0%; TGFb inhibitor: inconclusive; ATXN viability: inactive; HepG2 tox: -19%; LDHA inh: 6

What do the screens show for `CCOc1ccc(-n2ccnc(SCC(=O)Nc3ccc(OC)cc3OC)c2=O)cc1`?
mIDH1 inhibitor: 0%; TGFb inhibitor: inconclusive; ATXN viability: inactive; ATXN2 expr inh: 8%; HepG2 tox: -8%; LDHA inh: 1

How did COc1ccc(/C=C/C(=O)c2c(C)cc(C)[nH]c2=O)c2ccccc12 do in these assays?
mIDH1 inhibitor: -4%; TGFb inhibitor: 18µM*; ATXN viability: inconclusive; ATXN2 expr inh: inconclusive; HepG2 tox: 13µM*; LDHA inh: -1

What do the screens show for `COCc1ccc(CN2CCC(CO)(CC3CCCCO3)CC2)o1` (centres undefined)?
mIDH1 inhibitor: 0%; TGFb inhibitor: 0%; ATXN viability: inactive; ATXN2 expr inh: -3%; HepG2 tox: -13%; LDHA inh: 2

How did NC(=S)NN=C1c2cc(OCCN3CCOCC3)ccc2-c2ccc(OCCN3CCOCC3)cc21 do in these assays?
mIDH1 inhibitor: 7%; TGFb inhibitor: inconclusive; ATXN2 expr inh: 7.9µM*; HepG2 tox: -60%; LDHA inh: 1

How did Cc1cnn(C(=O)c2cc(-c3ccccc3)nc3ccccc23)c1 do in these assays?
mIDH1 inhibitor: 1%; TGFb inhibitor: inconclusive; ATXN viability: inactive; ATXN2 expr inh: -5%; HepG2 tox: 10µM*; LDHA inh: -2

Results for Cc1c(C(=O)Nc2nonc2-c2ccccc2)oc2ccc(F)cc12 ?
LDHA inh: -1

What do the screens show for `O=C(CCS(=O)(=O)c1ccccc1)Nc1nc2cc3c(cc2s1)OCO3`?
mIDH1 inhibitor: 0%; TGFb inhibitor: inconclusive; ATXN viability: inactive; ATXN2 expr inh: 19%; HepG2 tox: 14%; LDHA inh: -6

Results for Cc1ccccc1CN(C)C(=O)COC(=O)CSc1ccc([N+](=O)[O-])cc1 ?
mIDH1 inhibitor: 7%; TGFb inhibitor: 28%; ATXN viability: inactive; ATXN2 expr inh: -7%; HepG2 tox: 1%; LDHA inh: -1
